Results: PubChem BioAssay (NCATS)
Results filed as inconclusive are left out. The source made the active and inactive calls. Unless noted, calls come from the whole dose curve.

Columns and labels:
[1] = target: Alpha-galactosidase (Coffea arabica) (UniProt Q42656); assay: Counterscreen for Glucocerebrosidase Inhibitors: qHTS Assay for Coffee Bean alpha-Galactosidase at pH 4.5 (AID 957; active = well fitted curve in the direction sought with a large enough effect; an effect the other way counts as inactive or inconclusive;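 note: plate controls were enzyme alone for no effect and no enzyme for full effect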)
Summary of the method: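 Green coffee bean enzyme (2 nM final) was incubated with compounds (0.7 nM to 77 uM) and 4-methylumbelliferyl alpha-D-galactopyranoside (80 uM final) in 50 mM citric acid, 0.005% Tween-20, pH 4.5, 20 min at room temperature; AC50 from Hill fits.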

[2] = target: Alpha-galactosidase (Coffea arabica) (UniProt Q42656); assay: Counterscreen for Glucocerebrosidase Inhibitors: qHTS Assay for Coffee Bean alpha-Galactosidase at pH 5.9 (AID 998; active = well fitted curve in the direction sought with a large enough effect; an effect the other way counts as inactive or inconclusive;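 note: plate controls were uninhibited enzyme for no effect and no-enzyme basal signal for full effect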)
Summary of the method: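 Green coffee bean enzyme (2 nM final) was incubated with compounds (0.7 nM–77 uM) and 4-methylumbelliferyl alpha-D-galactopyranoside (80 uM) in citrate buffer pH 5.9, 20 min at room temperature. High-pH stop; fluorescence 365/440 nm; AC50 from Hill fits.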

[3] = Validation screen for inhibitors of Lassa infection (AID 463096); note: % is set by controls: 0 for no effect and ±100 for the full control effect
[4] = Inducers of the Endoplasmic Reticulum Stress Response (ERSR) in human glioma: Validation (AID 504836; active = well fitted curve in the direction sought with a large enough effect; an effect the other way counts as inactive or inconclusive; note: 0% is about no effect)
Summary of the method: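 Stably transfected U87-MG human glioma cells carrying a GRP78-based luminescent sensor were seeded at 1000 cells/well, pin-dosed with compounds and incubated 16 h. Luciferase reagent was then added, and end-point luminescence was read after 10 min at room temperature.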

[5] = qHTS for Inhibitors of the Functional Ribonucleoprotein Complex (vRNP) of Lassa (LASV) Arenavirus: LASV Primary Screen - GLuc reporter signal (AID 1347082; calls by dose curve; tested in HEK293 reporter line; note: % is set by controls: 0 for no effect and ±100 for the full control effect; nearly all actives have a fitted effect of over 60% in size)
[6] = qHTS for Inhibitors of the Functional Ribonucleoprotein Complex (vRNP) of Lassa (LASV) Arenavirus: Viability assay - alamar blue signal for LASV Primary Screen (AID 1347083; calls by dose curve; tested in HEK293 reporter line; note: nearly all actives have a fitted effect of over 80% in size; note: potency is the fitted concentration of half-maximal effect)
[7] = qHTS for Inhibitors of the Functional Ribonucleoprotein Complex (vRNP) of Lymphocytic Choriomeningitis Arenaviruses (LCMV): Viability assay - alamar blue signal for LCMV Primary Screen (AID 1347085; calls by dose curve; tested in HEK293 reporter line; note: nearly all actives have a fitted effect of over 80% in size; note: potency is the fitted concentration of half-maximal effect)
[8] = target: Nucleoprotein (Lymphocytic choriomeningitis virus (strain Armstrong)) (UniProt P09992); assay: qHTS for Inhibitors of the Functional Ribonucleoprotein Complex (vRNP) of Lymphocytic Choriomeningitis Arenaviruses (LCMV): LCMV Primary Screen - GLuc reporter signal (AID 1347086); note: % is set by controls: 0 for no effect and ±100 for the full control effect; nearly all actives have a fitted effect of over 70% in size
CRL-7250 = normal cell line; assay: qHTS assay to identify novel small-molecules to repurpose for Merkel cell carcinoma treatment (AID 1296009; active = well fitted curve in the direction sought with a large enough effect; an effect the other way counts as inactive or inconclusive; note: nearly all actives have a fitted effect of over 60% in size); conditions: MCC and control cell lines, CellTiter-Glo viability, 72 h; series mostly up to 92 µM
Summary of the method: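 Cells exposed to NPC (8-point) and MIPE (11-point) compound dilutions for 72 hr at 37 degree celsius; viability read by CellTiter-Glo luminescence, normalized to no-cell and DMSO in-plate controls.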

[9] = Cytotoxicity counterscreen for inhibitors of SARS-CoV-2 cell entry (AID 1645845); note: nearly all actives have a fitted effect of over 50% in size
Summary of the method: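 Expi293F/hACE2 cells seeded overnight; cpd pin-transferred in DMSO, 1 h preincubation, + media, 48 h 37 C 5% CO2; ATPLite 1step luminescence; normalized to cells and no cells.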

[10] = Primary qHTS to identify inhibitors of SARS-CoV-2 cell entry (AID 1645846); conditions: activity change, negative = inhibition: at 57.1 µM (top of the series) unless noted; note: nearly all actives have a fitted effect of over 45% in size; note: potency is the fitted concentration of half-maximal effect
Summary of the method: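 Luminescence readout (Bright-Glo luciferase) 48 h after pseudoparticle addition. HEK293-ACE2 cells, 1500/well; compound pre-incubation 1 h; Normalized to spike PP and bald PP.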

[11] = qHTS profiling of the MIPE4 collection as inhibitors of Plasmodium falciparum (3D7) proliferation (AID 743344; call rule not given here;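 note: scaled between DMSO vehicle wells and 0.29 µM artemisinin as full inhibition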); conditions: P. falciparum 3D7 in erythrocytes, SYBR Green DNA fluorescence, 72 h; at 28.5 µM (top of the series) unless noted
Summary of the method: (§1)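 Erythrocytes infected with P. falciparum (0.3% parasitemia, 2.5% hematocrit) incubated with compounds 72 h at 37 C, 5% CO2. Lysis with saponin/Triton buffer containing SYBR Green I, overnight at room temperature in the dark; DNA fluorescence (485/535 nm) normalised to 0.29 uM artemisinin and DMSO.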

[12] = qHTS profiling of the MIPE4 collection as inhibitors of Plasmodium falciparum (DD2) proliferation (Rep 2) (AID 743346; call rule not given here); conditions: P. falciparum Dd2 in erythrocytes, SYBR Green DNA, 72 h; at 28.5 µM (top of the series) unless noted
Summary of the method: as §1

[13] = Confirmatory qHTS to identify inhibitors of SARS-CoV-2 cell entry (AID 1645844); note: potency is the fitted concentration of half-maximal effect; nearly all actives have a fitted effect of over 45% in size
Summary of the method: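 HEK293-ACE2 cells (Expi293F stably expressing human ACE2) were pretreated with compounds for 1 hr at 37C, then infected with MLV-based particles carrying Wuhan-Hu-1 spike (C-terminal 19-aa truncation). Luciferase luminescence read after 48 hr; normalized to spike PP (100%) and bald PP (0%).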

[14] = VSVG counterscreen qHTS to identify inhibitors of SARS-CoV-2 cell entry (AID 1645847); note: potency is the fitted concentration of half-maximal effect; nearly all actives have a fitted effect of over 65% in size
Summary of the method: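 HEK293-ACE2 cells (Expi293F stably expressing human ACE2) were pretreated with compound for 1 h at 37 °C, then infected with MLV-based VSV-G pseudotyped particles for 48 h. Luciferase luminescence was normalized to VSV-G PP and bald PP wells.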

[15] = target: Bile acid receptor (Homo sapiens) (UniProt Q96RI1); assay: qHTS assay for small molecule agonists of farnesoid X receptor signaling (AID 588527); conditions: HEK293T FXR-UAS-bla, beta-lactamase ratio, 16 h; activation: stronger effect = higher value;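 note: 0% = vehicle basal and 100% = reference agonist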
Summary of the method: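 FXR-UAS-bla HEK293T cells (10% dialyzed FBS) preincubated 5-7 h at 37 C, then compounds at up to 92 uM for 16 h at 37 C. CCF4 beta-lactamase read-out after 2 h RT. Normalized to chenodeoxycholic acid (100 uM) and DMSO; Hill fit gave EC50 and efficacy.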

[16] = target: Peroxisome proliferator-activated receptor delta (Homo sapiens) (UniProt Q03181); assay: qHTS assay for small molecule agonists of peroxisome proliferator-activated receptor delta signaling (AID 588534);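 note: 0% = DMSO basal wells and 100% = positive control agonist at 10 µM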
Summary of the method: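 Cell-based beta-lactamase reporter assay run in agonist mode: cells seeded and incubated 5 hrs at 37 C, compounds added and incubated 18 hrs at 37 C. CCF4 dye fluorescence read after 2 hrs at RT; EC50 and efficacy from Hill fits.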

Sequence of Nucleoprotein (Lymphocytic choriomeningitis virus (strain Armstrong)) (P09992 whole entry, looked up): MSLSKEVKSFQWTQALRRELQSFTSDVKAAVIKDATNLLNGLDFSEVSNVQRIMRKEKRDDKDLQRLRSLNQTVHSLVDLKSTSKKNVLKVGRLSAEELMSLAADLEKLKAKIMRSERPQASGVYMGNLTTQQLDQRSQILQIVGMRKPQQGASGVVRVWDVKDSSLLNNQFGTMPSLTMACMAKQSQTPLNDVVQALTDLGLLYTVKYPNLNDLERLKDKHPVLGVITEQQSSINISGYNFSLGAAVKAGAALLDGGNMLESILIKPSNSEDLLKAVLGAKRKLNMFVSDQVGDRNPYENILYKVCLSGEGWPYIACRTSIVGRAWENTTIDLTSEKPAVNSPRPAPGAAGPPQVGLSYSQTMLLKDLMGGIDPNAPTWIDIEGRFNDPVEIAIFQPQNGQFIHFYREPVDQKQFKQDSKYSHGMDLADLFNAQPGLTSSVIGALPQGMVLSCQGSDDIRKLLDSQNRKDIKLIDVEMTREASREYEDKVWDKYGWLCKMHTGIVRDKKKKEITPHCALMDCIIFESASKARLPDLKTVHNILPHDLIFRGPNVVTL
Sequence of Alpha-galactosidase (Coffea arabica) (Q42656 whole entry, looked up): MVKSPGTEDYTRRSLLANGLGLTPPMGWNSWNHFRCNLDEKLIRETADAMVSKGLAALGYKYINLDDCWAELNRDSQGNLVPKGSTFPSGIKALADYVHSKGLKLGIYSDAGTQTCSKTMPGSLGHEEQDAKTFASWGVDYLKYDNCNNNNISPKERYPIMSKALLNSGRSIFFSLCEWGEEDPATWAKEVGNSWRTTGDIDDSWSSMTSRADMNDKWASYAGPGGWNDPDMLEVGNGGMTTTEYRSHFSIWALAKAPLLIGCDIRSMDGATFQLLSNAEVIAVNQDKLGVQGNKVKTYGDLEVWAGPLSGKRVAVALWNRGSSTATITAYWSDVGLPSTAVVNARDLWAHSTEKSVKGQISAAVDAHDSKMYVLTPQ
Sequence of Bile acid receptor (Homo sapiens) (Q96RI1 whole entry, looked up): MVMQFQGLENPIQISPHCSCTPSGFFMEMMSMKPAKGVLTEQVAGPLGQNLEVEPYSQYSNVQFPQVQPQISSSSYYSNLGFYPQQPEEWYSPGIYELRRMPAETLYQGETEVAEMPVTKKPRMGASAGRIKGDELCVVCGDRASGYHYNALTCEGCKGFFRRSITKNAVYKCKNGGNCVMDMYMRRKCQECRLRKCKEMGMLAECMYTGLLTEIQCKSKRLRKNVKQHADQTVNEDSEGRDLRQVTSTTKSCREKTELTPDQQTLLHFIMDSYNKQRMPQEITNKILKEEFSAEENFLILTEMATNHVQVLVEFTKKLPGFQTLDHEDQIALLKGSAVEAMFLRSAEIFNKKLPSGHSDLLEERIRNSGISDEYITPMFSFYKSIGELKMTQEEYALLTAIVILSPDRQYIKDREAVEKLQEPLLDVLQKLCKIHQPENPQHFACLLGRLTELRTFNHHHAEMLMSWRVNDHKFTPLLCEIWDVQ
Sequence of Peroxisome proliferator-activated receptor delta (Homo sapiens) (Q03181 whole entry, looked up): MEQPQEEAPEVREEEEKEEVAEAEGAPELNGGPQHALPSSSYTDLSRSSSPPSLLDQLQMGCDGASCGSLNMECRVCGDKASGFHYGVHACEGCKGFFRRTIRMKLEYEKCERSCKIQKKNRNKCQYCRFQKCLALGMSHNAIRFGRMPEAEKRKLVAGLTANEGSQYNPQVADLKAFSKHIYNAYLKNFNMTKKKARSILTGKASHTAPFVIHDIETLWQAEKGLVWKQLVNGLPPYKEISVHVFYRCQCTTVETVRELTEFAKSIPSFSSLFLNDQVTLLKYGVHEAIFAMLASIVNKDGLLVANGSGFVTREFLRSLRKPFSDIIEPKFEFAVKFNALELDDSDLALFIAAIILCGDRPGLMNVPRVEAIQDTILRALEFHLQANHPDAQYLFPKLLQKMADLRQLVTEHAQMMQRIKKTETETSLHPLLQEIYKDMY

COc1ccccc1N1CCN(CCN(C(=O)C2CCCCC2)c2ccccn2)CC1
inactive: outcome [1] | outcome [2] | Potency [3] | outcome [4] | Potency [5] | Potency [6] | Potency [7] | Potency [8] | Potency (CRL-7250)

Cc1cnc(-c2cc(N3CCN(C(=O)CCS(C)(=O)=O)CC3)ncc2Cl)c(C)c1
-19%: activity change, negative = inhibition [10]
inactive: Potency [5] | Potency [6] | Potency [7] | Potency [8] | Potency [9] | Potency (CRL-7250)

COc1ccc2cc([S+]([O-])Cc3ncc(C)c(OC)c3C)nc2c1
inactive: outcome [4] | Potency [5] | Potency [6] | Potency [7] | Potency [8] | Potency (CRL-7250)

OC1CCC(Nc2ncc3nc(Nc4c(F)cc(F)cc4F)n([C@@H]4CCOC4)c3n2)CC1 (some centres not stated)
active: Potency [6] 24.3 µM | Potency [7] 21.7 µM
inactive: Potency [5] | Potency [9] | Potency [10] | Potency (CRL-7250)

c1coc(CNc2ncnc3nc[nH]c23)c1
inactive: Potency [5] | Potency [6] | Potency [7] | Potency [8] | Potency [9] | Potency (CRL-7250)
71.1%: parasite growth, % of DMSO control [11]
80%: parasite growth, % of control (lower = inhibition) [12]

COC1CCC(C(=O)c2ccc3nc4c(cc3c2)CCCO4)CC1 (configuration not stated)
inactive: Potency [5] | Potency [6] | Potency [7] | Potency [8] | Potency [10] | Potency (CRL-7250)

Nc1ccc(C(=O)Nc2cccc(-c3nc(N4CCOCC4)c4oc5ncccc5c4n3)c2)cn1
inactive: Potency [5] | Potency (CRL-7250)
active: Potency [6] 1.22 µM | Potency [7] 0.968 µM | Potency [13] 0.192 µM | Potency [10] 0.891 µM | Potency [14] 0.0048 µM

CCC(c1ccc(O)cc1)C(CC)c1ccc(O)cc1 (configuration not stated)
inactive: Potency [5] | Potency [6] | Potency [7] | Potency [9] | Potency (CRL-7250)
-63.9%: activity change, negative = inhibition [10]
active: Potency [13] 27.1 µM | Potency [14] 30.4 µM

O=C(CN1C(=O)C2(CCCC2)NC[C@H]1c1cc(F)cc(F)c1)Nc1ccc2c(c1)C[C@@]1(C2)C(=O)Nc2ncccc21
inactive: Potency [5] | Potency [6] | Potency [7] | Potency [8] | Potency [9] | Potency (CRL-7250)
-13.1%: activity change, negative = inhibition [10]

O=C(/C=C/C=C/c1ccc2c(c1)OCO2)N1CCCCC1
inactive: activation [15] 4.73% | Potency [16] | Potency [5] | Potency [6] | Potency [7] | Potency [8] | Potency [9] | Potency (CRL-7250)
-9.28%: activity change, negative = inhibition [10]

O=C(O)C1CCCN(CCC=C(c2ccccc2)c2ccccc2)C1 (configuration not stated)
-1.36%: activity change, negative = inhibition [10]
inactive: Potency [3] | outcome [4] | Potency [5] | Potency [6] | Potency [7] | Potency [8] | Potency [9] | Potency (CRL-7250)
